# Assay outcomes deposited in PubChem by National Center for Advancing Translational Sciences (NCATS).
# Hits are enriched below; roughly 2.9% of the tested compounds scored in any of these assays.
# EPAC2 ant val – Validation qHTS for antagonist of cAMP-regulated guanine nucleotide exchange factor 4 (EPAC2). EPAC2 Rap1B BODIPY-GDP exchange, fluorescence. Potency, µM (titrated, usually from 112 µM), for the others: at the highest dose activity, negative = inhibition, hits mostly inhibitors. hit rate 1.7% among 16,000;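 also: 100% = activation by cAMP agonist control; nearly all actives have a fitted effect of over 40% in size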
#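 Fluorescent exchange read-out: 100 nM EPAC2 with 250 nM RAP1B–BODIPY-GDP and 50 uM GDP; BODIPY-GDP release lowers fluorescence. Read at 480/540 nm every 5 min for 30 min at room temperature; normalized to 6.5 mM cAMP.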
# EPAC1 ag val – Validation qHTS for agonist of cAMP-regulated guanine nucleotide exchange factor 3 (EPAC1); EPAC1 Rap1b BODIPY-GDP exchange, fluorescence; Potency, µM, for the others: max response, positive = active, usual class: activators; hit rate 1% among 16,000; AID 1645883, 2021; also: nearly all actives have a fitted effect of over 70% in size
# Target sequence (O95398 whole entry, looked up): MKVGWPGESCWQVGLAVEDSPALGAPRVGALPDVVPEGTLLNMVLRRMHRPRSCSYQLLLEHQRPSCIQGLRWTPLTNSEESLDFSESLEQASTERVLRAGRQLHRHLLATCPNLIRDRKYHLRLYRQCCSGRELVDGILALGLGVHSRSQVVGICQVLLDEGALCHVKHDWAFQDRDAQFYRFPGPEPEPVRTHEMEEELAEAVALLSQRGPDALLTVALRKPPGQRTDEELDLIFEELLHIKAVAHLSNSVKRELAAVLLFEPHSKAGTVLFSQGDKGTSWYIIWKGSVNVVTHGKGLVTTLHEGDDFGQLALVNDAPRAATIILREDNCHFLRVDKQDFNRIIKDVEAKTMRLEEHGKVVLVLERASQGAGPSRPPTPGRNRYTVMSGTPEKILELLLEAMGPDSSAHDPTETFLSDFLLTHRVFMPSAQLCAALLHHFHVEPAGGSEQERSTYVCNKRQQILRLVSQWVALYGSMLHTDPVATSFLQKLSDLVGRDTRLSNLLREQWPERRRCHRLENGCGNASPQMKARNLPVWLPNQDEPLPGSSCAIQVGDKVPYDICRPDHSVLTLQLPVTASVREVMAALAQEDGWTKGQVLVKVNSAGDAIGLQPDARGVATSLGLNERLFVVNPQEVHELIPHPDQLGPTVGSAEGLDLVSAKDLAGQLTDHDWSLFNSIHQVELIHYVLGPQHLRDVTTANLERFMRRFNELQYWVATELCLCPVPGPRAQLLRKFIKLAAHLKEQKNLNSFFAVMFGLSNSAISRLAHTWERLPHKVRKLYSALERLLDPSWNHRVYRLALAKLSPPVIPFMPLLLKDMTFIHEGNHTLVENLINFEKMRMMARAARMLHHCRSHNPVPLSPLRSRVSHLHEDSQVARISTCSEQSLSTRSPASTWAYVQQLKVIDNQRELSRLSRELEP
# Starred values were filed as active, the others as inactive; i = inactive; ? = inconclusive; ! = not active in a repeat; [ ] = dose if it differs, or a comment. Calls follow the shape of the dose curve; as a rule, active = well fitted curve in the direction sought with a large enough effect; inconclusive = small, poorly fitted or top-dose-only effect, or another doubt; inactive = no such curve, though single readings can be large; an effect the other way counts as inactive or inconclusive. Unless noted, % is scaled to controls: 0 for no effect and ±100 for the full control effect; potency is read from the fitted curve at half-maximal effect.
SMILES,EPAC2 ant val,EPAC1 ag val
Cc1ccccc1C1(CC(=O)N2CCCC2c2nccs2)CC(=O)N(C2CCCC2)C1=O (configuration not stated),-17.2%,-1.6%
COC(=O)C1=C(C)NC(C)=C(C(=O)OCC(C)=O)C1c1ccccc1[N+](=O)[O-] (configuration not stated),-8.3%,8.8%
COC(=O)C1CCCCN1Cc1ccc2c(c1)CN(Cc1cn[nH]c1-c1ccc(F)cc1)CCO2 (configuration not stated),-38.4%,11.7%
O=c1c(-c2ccc(O)cc2)coc2cc(O)cc(O)c12,-18.1%,-4.9%
COCC(=O)N1CCC2(CCN(Cc3cc(C(F)(F)F)cc(C(F)(F)F)c3)CC2)CC1,-25.1%,-64.7%
COC(=O)c1ccccc1NS(C)(=O)=O,?,-33.8%
O=C(c1cccc(F)c1)N1CCC2(CC1)CN(c1cccc(-c3ccccc3)c1)C2,?,89.1µM*
COc1cccc(-c2nc(NCc3ccccc3OC)c3ccccc3n2)c1,-23.3%,?
COc1ccccc1N1CCN(c2nc(CNC(=O)c3ccccc3F)nc3ccccc23)CC1,?,6.7%
Cc1cc(C)c2c(C)ccnc2c1,-3.5%,25.6%
CC(=O)C[C@H]1c2cc(C(F)(F)F)ccc2S(=O)(=O)N1Cc1ccccc1,?,22.2%
CCOC(=O)CCC(=O)O[C@H]1[C@H](O[C@@H]2[C@@H](C)[C@H](O[C@H]3C[C@@](C)(OC)[C@@H](O)[C@H](C)O3)[C@@H](C)C(=O)O[C@H](CC)[C@@](C)(O)[C@H](O)[C@@H](C)C(=O)[C@H](C)C[C@@]2(C)O)O[C@H](C)C[C@@H]1N(C)C,-14.1%,-3.4%
COc1ccccc1CNc1nc(-c2ccc3c(c2)OCO3)nc2ccccc12,-23.1%,100µM*
CCOC(=O)C1=C(C)NC(=S)NC1c1cccc(O)c1 (configuration not stated),-42.4%,7.0%
O=c1c(-c2cccs2)nc2cnc(N3CCOCC3)nc2n1Cc1cccs1,5.9%,9.7%
CN1[C@@H]2CC[C@H]1CC(NC(=O)n1c(=O)[nH]c3ccccc31)C2 (some centres not stated),22.5%,3.5%
O=c1c2ccccc2oc2ccc(Oc3ccccc3)cc12,?,100µM*
NCCCC[C@H](NC(=O)[C@@H]1CCCN1C(=O)[C@@H]1CSSC[C@H](N)C(=O)N[C@@H](Cc2ccc(O)cc2)C(=O)N[C@@H](Cc2ccccc2)C(=O)N[C@@H](CCC(N)=O)C(=O)N[C@@H](CC(N)=O)C(=O)N1)C(=O)NCC(N)=O,-12.3%,-4.5%
O=c1c(-c2ccc(F)cc2)nc2cnc(Nc3ccccc3)nc2n1Cc1cccs1,?,100µM*
COc1ccc(C(=O)N2CCC3(CCN(Cc4cc(C(F)(F)F)cc(C(F)(F)F)c4)CC3)CC2)cc1,28.2µM*,-80.5%
N[C@H](C(=O)O)C(O)C(O)C(O)CO (some centres not stated),-19.8%,112µM*
O=c1c(-c2ccc(Cl)cc2)nc2cncnc2n1Cc1ccccc1Cl,-21.9%,112µM*
OCCN(CCO)c1ccc(/C=C/c2ccnc3ccccc23)cc1,-22.0%,26.9%
COC(=O)C1=C(C)NC(C)=C([N+](=O)[O-])[C@H]1c1ccccc1C(F)(F)F,50.1µM*,-14.7%
CN(C)c1ncc2nc(-c3cc(F)cc(F)c3)c(=O)n(Cc3cccs3)c2n1,-22.0%,112µM*
SMILES,EPAC2 ant val,EPAC1 ag val
CNc1nc(-c2ccc3c(c2)OCO3)nc2ccccc12,-29.5%,-20.5%
COc1cccc(-c2nc3cc4c(cc3cc2CN(C(=O)c2cc(C)nn2C)C2CC2)CCC4)c1OC,?,0.4%
C/C1=C2N=C(/C=C3N=C(/C(C)=C4\[N-]C(C(CC(N)=O)C4(C)CCC(=O)NCC(C)OP(=O)([O-])OC4C(CO)OC(n5cnc6cc(C)c(C)cc65)C4O)C4(C)N=C1C(CCC(N)=O)C4(C)CC(N)=O)C(CCC(N)=O)C\3(C)C)C(CCC(N)=O)C/2(C)CC(N)=O.[CH3-].[Co+3] (configuration not stated),10µM*,2.1%
CN(C)c1ccc(/C=C/c2ccnc3ccccc23)cc1Cl,?,13.0%
COc1ccc(CN2CCCC(c3nc(-c4ccncc4)ncc3-c3ccccc3C)C2)c(OC)c1 (configuration not stated),?,15.5%
CCCCCCCCCCCCCCCC[n+]1ccc(/C=C/c2c[nH]c3ccccc23)cc1,491.1%,?
CC[N+](C)(C)c1ccc(/C=C/c2ccnc3ccccc23)cc1,44.7µM*,-129.9%
Cc1occc1C(=O)NCCN1Cc2ccccc2OC(c2ccccc2F)C1 (configuration not stated),-8.7%,4.7%
COC(=O)C1=C(C)NC(C)=C([N+](=O)[O-])C1c1ccccc1C(F)(F)F (configuration not stated),39.8µM*!,2.0%
C#CCC(Cc1cnc2nc(N)nc(N)c2n1)c1ccc(C(=O)N[C@@H](CCC(=O)O)C(=O)O)cc1 (some centres not stated),-6.4%,5.3%
O.O.O.O.O.O.O.O=S(=O)([O-])[O-].[Co+2],50.1µM*,-31.8%
COCC(=O)N1CCC2(CCCN(C(=O)Nc3cccc(C#N)c3)C2)CC1,-20.9%,-32.9%
COc1cc(-c2coc3cc(O[C@H]4OC(CO)C(O)C(O)C4O)c(OC)c(O)c3c2=O)cc(O)c1OC (some centres not stated),-6.7%,19.5%
CC1(C)CCC2=C(O1)c1ccccc1C(=O)C2=O,28.2µM*!,-6.9%
Cc1nn(-c2ccccc2)c(C)c1CC(=O)NCC1Cc2cc(F)cc(-c3cccnc3)c2O1 (configuration not stated),?,11.7%
CN1[C@@H]2CCC[C@@H]1CC(NC(=O)c1nn(C)c3ccccc13)C2 (some centres not stated),20.5%,-9.7%
C[C@H]1C[C@H]2[C@@H]3CCC4=CC(=O)C=C[C@]4(C)[C@@]3(F)[C@@H](O)C[C@]2(C)[C@@]1(O)C(=O)CCl,?,-39.1%
NCCC(=O)[N-][C@@H](Cc1cnc[nH]1)C(=O)O.[Zn],30.5%,16.9%
O=C(CCN1CCN(CCO)CC1)N1c2ccccc2Sc2ccc(C(F)(F)F)cc21,6.6%,13.3%
CCc1cc(C(=O)NCC2Cc3cc(C)cc(-c4cc(C(C)=O)ccc4F)c3O2)n(C)n1 (configuration not stated),?,1.4%
Cc1cc(C)c2nccc(/C=C/c3ccc(N(C)C)cc3)c2c1,45.4%,100µM*
Nc1nc2c(nc(Br)n2[C@@H]2O[C@H]3COP(=O)(O)O[C@H]3[C@@H]2O)c(=O)[nH]1,-29.9%,21.3%
